# Laboratory results taken from PubChem BioAssay AID504454 (NMMLSC, 2011).
# The campaign covered roughly 340,000 compounds. About 1,400 (0.41%) were called active.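 How the source made its calls: active means response above a set limit, near 3 SD of response in nonfluorescent compounds (cut at about 42% in these data); inactive means the rest.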 This excerpt belongs to a sample that is enriched for actives.
# Target: Beta-2 adrenergic receptor (Homo sapiens) (UniProt P07550)
# Test: beta2AR agonists driving receptor internalization, primary screen, cell-based, FAP fluorogen, flow cytometry (AID 504454)
# Settings: Am2.2-beta2AR cells, active compounds read high, concentration not given here
# Sequence of Beta-2 adrenergic receptor (Homo sapiens) (P07550 whole entry, looked up): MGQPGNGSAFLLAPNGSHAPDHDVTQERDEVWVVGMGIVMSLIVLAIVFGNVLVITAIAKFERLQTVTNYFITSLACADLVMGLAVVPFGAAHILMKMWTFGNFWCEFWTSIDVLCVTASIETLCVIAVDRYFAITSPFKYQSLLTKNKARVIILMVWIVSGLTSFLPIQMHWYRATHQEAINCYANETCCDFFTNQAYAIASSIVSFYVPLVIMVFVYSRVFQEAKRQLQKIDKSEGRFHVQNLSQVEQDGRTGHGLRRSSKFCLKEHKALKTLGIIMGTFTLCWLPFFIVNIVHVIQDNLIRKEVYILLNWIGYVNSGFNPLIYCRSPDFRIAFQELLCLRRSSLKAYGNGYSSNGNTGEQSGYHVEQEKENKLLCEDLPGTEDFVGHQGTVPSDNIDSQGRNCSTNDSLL
row,Compound,response
1,CC(=O)Nc1ccc(S(=O)(=O)N(C)c2nc3ccccc3nc2Cl)cc1,0.46% (inactive)
2,NC[C@H](Cc1ccccc1)NCCc1cc(C(F)(F)F)cc(C(F)(F)F)c1,19% (inactive)
3,Cc1ccc(Cl)cc1NC(=O)CN1CCN(S(=O)(=O)N2CCOCC2)CC1,81.7% (active)
4,C#CCN1CC(C)/C(=N/O)CC1C (centres undefined),-6.18% (inactive)
5,O=C(/C=C/c1ccc(Cl)cc1Cl)c1cccnc1,6.98% (inactive)
6,Cc1ccc(CN2CCN(/N=C/c3cccnc3)CC2)c(C)c1,4.74% (inactive)
7,CCC(CC)NC(=O)/C=C/c1cccc([N+](=O)[O-])c1,-1.38% (inactive)
8,COCCn1c(C)cc(C(=O)CSc2nnc(C3CC3)n2C2CC2)c1C,6.93% (inactive)
9,Cc1cc(C)c(C2C3=C(Nc4c2c(C)nn4-c2ccccn2)c2ccccc2C3=O)c(C)c1 (centres undefined),69.5% (active)
10,COc1cc2c(cc1OC)C(/C=C/c1ccco1)=NCC2,-9.05% (inactive)
11,Cc1nc2ccccc2nc(C)c1=NOCc1ccc(Cl)cc1Cl,-2.95% (inactive)
12,Cc1ccc(N2C(=O)CC(N3CCSCC3)C2=O)c(C)c1 (centres undefined),-0.71% (inactive)
13,Cc1nc2ccccc2c(C(=O)O)c1-c1ccccn1,5.02% (inactive)
14,Cc1cccc(C=CC(=O)c2ccc(Cl)cc2)c1,0.41% (inactive)
15,Cc1ccccc1OCCC(=O)OCC(=O)NCCc1ccc(S(N)(=O)=O)cc1,-1.82% (inactive)
16,CC(=O)Nc1ccc(Nc2c([N+](=O)[O-])cc(S(C)(=O)=O)cc2[N+](=O)[O-])cc1,2.64% (inactive)
17,O=C(CN1CCN(c2cccc(Cl)c2)CC1)Nc1ccc(S(=O)(=O)N2CCOCC2)cc1,-2.92% (inactive)
18,NC(N)=Nc1nc(-c2ccccc2)c2cc(Cl)ccc2n1,8.97% (inactive)
19,COCc1cc(C)nc2sc(C(=O)NC3CCCCC3)c(N)c12,-21.3% (inactive)
20,COc1cc(/C=C2/C(=O)ON=C2C)ccc1OCc1ccccc1F,88.8% (active)

row,Compound,response
1,CCN1CCC(=NNC(=O)c2ccc(C)c([N+](=O)[O-])c2)CC1,2.52% (inactive)
2,O=C(N[C@@H](Cc1ccccc1)C(=O)OCc1ccccc1)c1nc[nH]c1C(=O)NC1CCNCC1,-6.96% (inactive)
3,COc1ccc(CC(=O)Nc2nc(-c3ccc(F)c(F)c3)cs2)cc1OC,44% (active)
4,COc1ccc(NC(=O)c2sc3nc(C)nc(N4CCN(c5ccccn5)CC4)c3c2C)c(OC)c1,16.2% (inactive)
5,COCC1CCN(C(=O)CCc2nnc(C3(c4ccc(Cl)cc4)CCC3)o2)C1 (centres undefined),-4.25% (inactive)
6,O=C(O)c1cc(S(=O)(=O)Nc2ccc3cn[nH]c3c2)ccc1Br,7.91% (inactive)
7,CCN(CC)S(=O)(=O)c1ccc(N2CCCC2)c(NC(=O)c2ccc([N+](=O)[O-])o2)c1,5.38% (inactive)
8,Cc1ccc(NC(=O)CN(C)C(=O)Cn2nnc(-c3ccccc3)n2)cc1,-5.12% (inactive)
9,Cc1nc2ccccc2c(C)c1C(=O)c1ccc(F)cc1,1.92% (inactive)
10,COc1cc(/C=C2/C(=O)ON=C2C)ccc1OCc1cccc(F)c1,105% (active)
11,O=C(N/C(=C\c1ccc([N+](=O)[O-])cc1)C(=O)N1CCOCC1)c1cccc(Br)c1,3.33% (inactive)
12,COC(=O)c1[nH]c2ccc(Br)cc2c1NC(=O)Oc1ccccc1,43.5% (active)
13,COCCCn1c(SCc2cccc(OC)c2)nc2cc(OC)c(OC)cc2c1=N,7.49% (inactive)
14,CCn1c(SCC(=O)NNC(=O)c2ccc(OC)cc2)nnc1C(C)C,76.2% (active)
15,COc1ccc(C2c3[nH]c4ccccc4c3CCN2CCCn2cccn2)cc1C (centres undefined),-1.99% (inactive)
16,CC(C)(CSc1nncn1/N=C/c1ccco1)NS(=O)(=O)c1ccc(Cl)cc1,45.9% (active)
17,COc1ccc(CCOC2OC(CO)C(OC(=O)/C=C/c3ccc(O)c(OC)c3)C(O[C@H]3O[C@@H](C)[C@H](O)[C@@H](O)[C@H]3O)C2O)cc1O (some centres undefined),1.58% (inactive)
18,Cc1nnc(SCC(=O)N/N=C/c2cn(-c3ccccc3)nc2-c2ccc(F)cc2)n1-c1ccccc1,54.1% (active)
19,CCn1c(CNc2ccc(OC)cc2)nnc1SCC(=O)c1ccc(OC)cc1,6.23% (inactive)
20,Cc1nn(-c2ccccn2)c2c1C(c1ccncc1)C1=C(CC(C)(C)CC1=O)N2 (centres undefined),-12.9% (inactive)

row,Compound,response
1,CCOC(=O)[C@H]1[C@H]2COc3ccc(OC)cc3[C@@H]2N2C(=O)c3ccc(F)cc3NC(=O)[C@@]12C,-0.05% (inactive)
2,CC(=O)Nc1ccc(NC(=O)C2CCCN(S(=O)(=O)c3ccc(Cl)cc3)C2)cc1 (centres undefined),-2.61% (inactive)
3,CCn1cc(/C=C(\NC(=O)c2ccc(C)cc2)C(=O)NCCN2CCOCC2)c2ccccc21,4.83% (inactive)
4,CCOC(=O)N/N=C/c1cn(Cc2ccccc2Cl)c2ccccc12,-0.12% (inactive)
5,COc1ccc(CCC(=O)c2ccc(OC)cc2)cc1,-1.6% (inactive)
6,Cc1ccc(S(=O)(=O)NCCc2nnc3ccc(SCc4cccnc4)nn23)cc1,-8.28% (inactive)
7,O=[N+]([O-])c1ccc(NC(=S)N2CCN(c3ccccn3)CC2)cc1,-2.61% (inactive)
8,COCCN1C(=O)c2oc3c(C)cc(C)cc3c(=O)c2C1c1cccc(O)c1 (centres undefined),51.7% (active)
9,CCN1CCC2(CC1)N=C(c1ccc(F)cc1)C(=S)N2C(=O)c1ccc(C)cc1,85.6% (active)
10,CCCNC(=O)N1CCC(c2ccc3c(c2)OCO3)CC1,6.03% (inactive)
11,O=C(O)c1ccc(Cn2cnc3c(=S)nc[nH]c32)cc1,5.59% (inactive)
12,O=C(COc1cccnc1[N+](=O)[O-])Nc1ccc(Cl)cc1F,-3.75% (inactive)
13,C=CCOc1ccc(/C=C2/C(=O)ON=C2C)cc1OCC,4.94% (inactive)
14,Clc1cccc(-c2nc(NCC3CCCO3)c3ccccc3n2)c1 (centres undefined),-5.27% (inactive)
15,COc1ccc(S(=O)(=O)N2CCCC(C(=O)Nc3ccc(NC(=O)c4ccccn4)cc3)C2)cc1 (centres undefined),46.4% (active)
16,Cc1ccc(SCC(=O)N2CCN(c3ccc(F)cc3)CC2)cc1,-23.7% (inactive)
17,CSc1ccc(S(=O)(=O)NCC(=O)OCC(=O)NC2(C#N)CCCCC2)cc1[N+](=O)[O-],5.12% (inactive)
18,CC(=O)OCCOCn1cnn2c(=O)c(Br)c(C)nc12,-5.29% (inactive)
19,CCc1cc(-c2nnc(SCC(=O)NC3CC3)n2C)cs1,-9.66% (inactive)
